Inconclusive results are not listed. Values without a mark were called inactive. Activity calls are given as the source filed them. Calls follow the shape of the dose curve; as a rule, active = well fitted curve in the direction sought with a large enough effect; inconclusive = small, poorly fitted or top-dose-only effect, or another doubt; inactive = no such curve, though single readings can be large; an effect the other way counts as inactive or inconclusive.
Experiments:
[1] = qHTS of pediatric cancer cell lines to identify multiple opportunities for drug repurposing: Primary screen for BT-37 cells (AID 1347094); conditions: BT-37 viability, CellTiter-Glo luminescence, 48 h; series mostly up to 57.3 µM; also: potency is read from the fitted curve at half-maximal effect;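 as to activity change, negative = cytotoxic: plate controls were DMSO for no effect and bortezomib for full effect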
Procedure, shortened: (§1)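 ATP-based luminescence (CellTiter-Glo) quantifies viability after a 48-hour exposure. Compounds are dosed across 8 or 11 final concentrations; DMSO and 2.3 µM bortezomib serve as controls.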

[2] = qHTS of pediatric cancer cell lines to identify multiple opportunities for drug repurposing: Primary screen for NB-EBc1 cells (AID 1347095); conditions: NB-EBc1 neuroblastoma viability, CellTiter-Glo luminescence, 48 h; series mostly up to 46 µM; also: potency is read from the fitted curve at half-maximal effect;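 as to activity change, negative = cytotoxic: plate controls were DMSO neutral control for no effect and bortezomib for full effect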
Procedure, shortened: as §1

[3] = qHTS of pediatric cancer cell lines to identify multiple opportunities for drug repurposing: Primary screen for Saos-2 cells (AID 1347097); conditions: Saos-2 viability, CellTiter-Glo ATP luminescence, 48 h; series mostly up to 46 µM; also: nearly all actives have a fitted effect of over 40% in size; also: potency is read from the fitted curve at half-maximal effect; as to activity change, negative = cytotoxic: % is scaled to controls: 0 for no effect and ±100 for the full control effect
Procedure, shortened: as §1

[4] = qHTS of pediatric cancer cell lines to identify multiple opportunities for drug repurposing: Primary screen for SK-N-SH cells (AID 1347098); conditions: SK-N-SH viability, CellTiter-Glo luminescence, 48 h; series mostly up to 57 µM; also: nearly all actives have a fitted effect of over 65% in size; also: potency is read from the fitted curve at half-maximal effect;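 as to activity change, negative = cytotoxic: DMSO served as neutral control and bortezomib at 2.3 µM as positive control; % is scaled to controls: 0 for no effect and ±100 for the full control effect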
Procedure, shortened: (§2)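 Cells (500-1,000/well) rested 5 h, then received compounds for 48 h; metabolically active cells were measured by CellTiter-Glo luminescence. Final concentrations spanned up to 46 µM (MIPE, 11-point) or 0.59 nM-46 µM (NPC, 8-point) in primary screens, 11-point in follow-ups.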

[5] = qHTS of pediatric cancer cell lines to identify multiple opportunities for drug repurposing: Primary screen for NB1643 cells (AID 1347099); conditions: NB1643 neuroblastoma viability, CellTiter-Glo luminescence, 48 h; series mostly up to 46 µM; also: nearly all actives have a fitted effect of over 50% in size; also: potency is read from the fitted curve at half-maximal effect;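 as to activity change, negative = cytotoxic: plate controls were DMSO neutral control for no effect and bortezomib positive control for full effect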
Procedure, shortened: as §1

[6] = qHTS of pediatric cancer cell lines to identify multiple opportunities for drug repurposing: Primary screen for BT-12 cells (AID 1347101); conditions: BT-12 viability, CellTiter-Glo luminescence, 48 h; series mostly up to 57.3 µM; also: nearly all actives have a fitted effect of over 25% in size; also: potency is read from the fitted curve at half-maximal effect;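 as to activity change, negative = cytotoxic: plate controls were DMSO for no effect and bortezomib positive control for full effect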
Procedure, shortened: as §2

[7] = qHTS of pediatric cancer cell lines to identify multiple opportunities for drug repurposing: Primary screen for Rh18 cells (AID 1347102); conditions: Rh18 rhabdomyosarcoma viability, CellTiter-Glo luminescence, 48 h; series mostly up to 46 µM; also: nearly all actives have a fitted effect of over 65% in size; also: potency is read from the fitted curve at half-maximal effect; as to activity change, negative = cytotoxic: % is scaled to controls: 0 for no effect and ±100 for the full control effect
Procedure, shortened: (§3)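 Cells (500-1,000/well) in growth media were settled 5 h at 37 degrees C, then given compounds for 48 h. Viability was read as CellTiter-Glo luminescence. Primary runs used MIPE at 11 points (0.78 nM-46 µM) and NPC at 8 points (0.59 nM-46 µM); follow-ups used 11 points.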

[8] = qHTS of pediatric cancer cell lines to identify multiple opportunities for drug repurposing: Primary screen for OHS-50 cells (AID 1347103); conditions: OHS-50 osteosarcoma viability, CellTiter-Glo luminescence, 48 h; series mostly up to 57.3 µM; also: nearly all actives have a fitted effect of over 40% in size; also: potency is read from the fitted curve at half-maximal effect;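 as to activity change, negative = cytotoxic: plate controls were DMSO neutral control for no effect and bortezomib positive control for full effect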
Procedure, shortened: as §2

[9] = qHTS of pediatric cancer cell lines to identify multiple opportunities for drug repurposing: Primary screen for RD cells (AID 1347104); conditions: RD rhabdomyosarcoma viability, CellTiter-Glo luminescence, 48 h; series mostly up to 46 µM; also: nearly all actives have a fitted effect of over 55% in size; also: potency is read from the fitted curve at half-maximal effect
Procedure, shortened: as §1

[10] = qHTS of pediatric cancer cell lines to identify multiple opportunities for drug repurposing: Primary screen for MG 63 (6-TG R) cells (AID 1347105); conditions: MG 63 (6-TG R) viability, CellTiter-Glo, 48 h; series mostly up to 46 µM; also: nearly all actives have a fitted effect of over 50% in size; also: potency is read from the fitted curve at half-maximal effect
Procedure, shortened: as §1

[11] = qHTS of pediatric cancer cell lines to identify multiple opportunities for drug repurposing: Primary screen for control Hh wild type fibroblast cells (AID 1347106); conditions: Hh wild-type fibroblast viability, CellTiter-Glo luminescence, 48 h; series mostly up to 46 µM;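 also: % is scaled to controls: 0 for no effect and ±100 for the full control effect; a drop in luminescence marks cytotoxicity and a rise apparent proliferation; nearly all actives have a fitted effect of over 55% in size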
Procedure, shortened: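 Viability after 48 h compound treatment at 37C, 500-1,000 cells/well, read as ATP luminescence with CellTiter-Glo. Primary screens used 11-point (MIPE, 0.78 nM-46 µM) or 8-point (NPC, 0.59 nM-46 µM) final concentrations; follow-up screens used 11-point dilutions.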

[12] = qHTS of pediatric cancer cell lines to identify multiple opportunities for drug repurposing: Confirmatory screen for SK-N-MC cells (AID 1347111); conditions: SK-N-MC cell viability; series mostly up to 45.9 µM;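 also: cells exposed to compound for 48 h before the readout; nearly all actives have a fitted effect of over 70% in size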; also: potency is read from the fitted curve at half-maximal effect;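 as to activity change, negative = cytotoxic: plate controls were DMSO for no effect and bortezomib for full effect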
Procedure, shortened: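 Metabolically active cells were quantified by ATP-dependent luminescence (CellTiter-Glo, 15 min at room temperature) following 48 h treatment. Cells had been plated at 500-1,000 per well and settled for 5 h beforehand.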

[13] = qHTS of pediatric cancer cell lines to identify multiple opportunities for drug repurposing: Confirmatory screen for LAN-5 cells (AID 1347113); conditions: LAN-5 neuroblastoma cell viability; series mostly up to 45.9 µM; also: potency is read from the fitted curve at half-maximal effect; nearly all actives have a fitted effect of over 65% in size
Procedure, shortened: as §3

[14] = qHTS of pediatric cancer cell lines to identify multiple opportunities for drug repurposing: Primary screen for Rh41 cells (AID 1347108); conditions: Rh41 rhabdomyosarcoma viability, CellTiter-Glo luminescence, 48 h; series mostly up to 46 µM; also: nearly all actives have a fitted effect of over 70% in size; also: potency is read from the fitted curve at half-maximal effect
Procedure, shortened: as §1

[15] = qHTS of pediatric cancer cell lines to identify multiple opportunities for drug repurposing: Confirmatory screen for NB1643 cells (AID 1347109); conditions: NB1643 neuroblastoma cell viability; series mostly up to 45.9 µM; also: potency is read from the fitted curve at half-maximal effect; nearly all actives have a fitted effect of over 45% in size
Procedure, shortened: as §3

[16] = qHTS of pediatric cancer cell lines to identify multiple opportunities for drug repurposing: Confirmatory screen for A673 cells (AID 1347110); conditions: A673 Ewing sarcoma cell viability; series mostly up to 45.9 µM;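 also: potency is read from the fitted curve at half-maximal effect; cells exposed to compound for 48 h before the viability read; nearly all actives have a fitted effect of over 65% in size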
Procedure, shortened: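 Concentration-response curves came straight from titrations: 11 points (0.78 nM to 46 µM) for MIPE and several concentrations (0.59 nM to 46 µM) for NPC in primary, 11 points in follow-up. Readout: ATP luminescence at 48 h.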

[17] = qHTS of pediatric cancer cell lines to identify multiple opportunities for drug repurposing: Primary screen for LAN-5 cells (AID 1347100); conditions: LAN-5 neuroblastoma viability, CellTiter-Glo luminescence, 48 h; series mostly up to 46 µM; also: potency is read from the fitted curve at half-maximal effect;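 as to activity change, negative = cytotoxic: plate controls were DMSO neutral control for no effect and bortezomib positive control for full effect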
Procedure, shortened: as §3

[18] = qHTS of pediatric cancer cell lines to identify multiple opportunities for drug repurposing: Confirmatory screen for BT-12 cells (AID 1347112); conditions: BT-12 rhabdoid tumor cells, viability; series mostly up to 45.9 µM; also: potency is read from the fitted curve at half-maximal effect; nearly all actives have a fitted effect of over 55% in size
Procedure, shortened: as §3

[19] = qHTS of pediatric cancer cell lines to identify multiple opportunities for drug repurposing: Primary screen for U-2 OS cells (AID 1347096); conditions: U-2 OS viability, CellTiter-Glo luminescence, 48 h; series mostly up to 46 µM;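 also: plate controls were DMSO wells for no effect and bortezomib positive control wells for full effect; nearly all actives have a fitted effect of over 50% in size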
Procedure, shortened: as §3

[20] = qHTS of pediatric cancer cell lines to identify multiple opportunities for drug repurposing: Primary screen for Rh30 cells (AID 1347107); conditions: Rh30 rhabdomyosarcoma viability, CellTiter-Glo luminescence, 48 h; series mostly up to 46 µM; also: % is scaled to controls: 0 for no effect and ±100 for the full control effect; nearly all actives have a fitted effect of over 75% in size
Procedure, shortened: as §3

Row | SMILES | Potency [1] | Potency [2] | Potency [3] | Potency [4] | Potency [5] | Potency [6] | Potency [7] | Potency [8] | Potency [9] | Potency [10] | Potency [11] | Potency [12] | Potency [13] | Potency [14] | Potency [15] | Potency [16] | Potency [17] | Potency [18] | activity change, negative = cytotoxic [19] | Potency [20]
1 | Oc1cc(-c2nc(-c3ccccc3)[nH]c2-c2ccncc2)ccc1Cl | 3.85 µM (active) | 3.72 µM (active) | 11.8 µM (active) | 19.2 µM (active) | 18.7 µM (active) | 6.11 µM (active) | 13.2 µM (active) | 24.3 µM (active) | 2.09 µM (active) | 11.8 µM (active) | inactive | 3.69 µM (active) | 6.57 µM (active) |  |  |  |  |  |  | 
2 | C=CC(=O)N1CCc2ccc(-n3c(=O)ccc4cnc5ccc(-c6cnn(C)c6)cc5c43)cc21 | 6.11 µM (active) | 3.72 µM (active) | 2.96 µM (active) | 8.57 µM (active) | 2.35 µM (active) | 6.11 µM (active) |  | 8.63 µM (active) | 4.69 µM (active) | 2.96 µM (active) |  | 5.22 µM (active) | 2.93 µM (active) | 3.72 µM (active) | 2.93 µM (active) | 14.7 µM (active) |  |  |  | 
3 | CCC(C(=O)O)C1CCC(C)C(C(C)C(O)C(C)C(=O)C(CC)C2OC3(C=CC(O)[C@@]4(CC[C@](C)(C5CC[C@@](O)(CC)C(C)O5)O4)O3)C(C)CC2C)O1 (some centres undefined) | 0.611 µM (active) | 0.296 µM (active) | 9.35 µM (active) | 12.1 µM (active) | 1.66 µM (active) | 0.385 µM (active) | 5.9 µM (active) | 0.432 µM (active) | 4.18 µM (active) | 18.7 µM (active) |  | inactive | 1.17 µM (active) | 3.72 µM (active) | 1.17 µM (active) | 5.85 µM (active) | 1.05 µM (active) | 3.69 µM (active) |  | 
4 | CCC(C=C[C@@H]1OC(=O)C=C[C@H]1C)=C[C@H](C)CC=CC(C)=C[C@@H](C)C(=O)[C@@H](C)[C@H](O)[C@@H](C)CC(C)=CC(=O)O | 0.0102 µM (active) | 0.0247 µM (active) |  | 0.0403 µM (active) | 0.0277 µM (active) | 0.0322 µM (active) |  | 0.128 µM (active) | 0.0782 µM (active) |  |  | 0.0064 µM (active) | 0.0051 µM (active) | 0.0247 µM (active) |  |  |  |  | 13.2% [at 1.86 µM] | 
5 | CCCCCCCCCCCCCCCC(=O)OC[C@@H](NC(=O)C(Cl)Cl)[C@H](O)c1ccc([N+](=O)[O-])cc1 | inactive | inactive | inactive | inactive | inactive | inactive | inactive | inactive | inactive | inactive | inactive |  |  | inactive |  |  | inactive |  |  | inactive
6 | O=C(Nc1cc2cc[nH]c2cn1)c1ccccc1 | 7.69 µM (active) | 13.2 µM (active) | 11.8 µM (active) | 19.2 µM (active) | 14.8 µM (active) | 6.85 µM (active) | 11.8 µM (active) | 10.9 µM (active) | 14.8 µM (active) | 14.8 µM (active) |  | 2.61 µM (active) | 14.7 µM (active) | 18.7 µM (active) | 10.4 µM (active) |  | 14.8 µM (active) | 14.7 µM (active) |  | 
7 | Cn1cc(-c2cnn3c(N)c(Br)c([C@H]4CCCNC4)nc23)cn1 | 0.685 µM (active) | 0.264 µM (active) | 1.48 µM (active) | 17.1 µM (active) | 1.32 µM (active) |  |  |  | 1.05 µM (active) |  |  | 0.827 µM (active) | 5.85 µM (active) | 2.35 µM (active) | 1.85 µM (active) | 14.7 µM (active) | 0.743 µM (active) |  |  | inactive
8 | COc1cccc2c1C(=O)c1c(O)c3c(c(O)c1C2=O)C[C@@](O)(C(=O)CO)C[C@@H]3O[C@H]1C[C@H](N)[C@H](OC2CCCCO2)[C@H](C)O1 (some centres undefined) | 1.93 µM (active) | 0.296 µM (active) | inactive | inactive |  | 2.43 µM (active) |  |  | 13.2 µM (active) |  | inactive | 0.737 µM (active) | 1.17 µM (active) |  | 1.65 µM (active) | 2.61 µM (active) | 0.469 µM (active) | 10.4 µM (active) |  | inactive
9 | CC(C)(N)c1ccc(-c2nc3ccccc3nc2-c2ccccc2)cc1 | 15.3 µM (active) | 18.7 µM (active) | 1.05 µM (active) | 21.5 µM (active) | 23.5 µM (active) | 24.3 µM (active) |  | 7.69 µM (active) | 16.6 µM (active) | 23.5 µM (active) |  | 0.465 µM (active) | 0.465 µM (active) |  | 26.1 µM (active) |  | 13.2 µM (active) |  |  | 
10 | NC[C@H]1O[C@H](O[C@H]2[C@@H](O)[C@@H](O[C@H]3O[C@H](CO)[C@@H](O)[C@H](N)[C@@H]3O)[C@H](N)C[C@@H]2N)[C@H](N)C[C@H]1O | inactive | inactive | inactive | inactive | inactive | inactive | inactive | inactive | inactive | inactive | inactive |  |  | inactive |  |  | inactive |  |  | inactive

Reference: PubChem BioAssay (NCATS)
